Experimental data taken from PubChem BioAssay AID588342 (National Center for Advancing Translational Sciences (NCATS), 2011).
The whole screen tested about 360,000 compounds, of which about 25,000 (6.9%) were called active. Another 9% or so got no clear call; they are omitted. What follows is part of a selection rich in actives, with near analogues and random picks from the rest. Values without a mark were called inactive. Calls follow the shape of the dose curve; as a rule, active = well fitted inhibition curve with a large enough effect; inconclusive = small, poorly fitted or top-dose-only effect; inactive = flat fitted curve, though single readings scatter.
Also: nearly all actives have a fitted effect of over 55% in size.
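For activity change, negative = inhibition in this document: plate controls were vehicle for no effect and reference inhibitor for full effect.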

These compounds were tested against Luciferin 4-monooxygenase (Photinus pyralis) (UniProt P08659) (assay: qHTS profiling assay for firefly luciferase inhibitor/activator using purifed enzyme and Km concentrations of substrates (counterscreen for miR-21 project)). Settings: purified FLuc, luminescence inhibition; series mostly up to 57.5 µM; activity change, negative = inhibition: at the top concentration.
Luciferin 4-monooxygenase (Photinus pyralis), sequence (P08659 whole entry, looked up): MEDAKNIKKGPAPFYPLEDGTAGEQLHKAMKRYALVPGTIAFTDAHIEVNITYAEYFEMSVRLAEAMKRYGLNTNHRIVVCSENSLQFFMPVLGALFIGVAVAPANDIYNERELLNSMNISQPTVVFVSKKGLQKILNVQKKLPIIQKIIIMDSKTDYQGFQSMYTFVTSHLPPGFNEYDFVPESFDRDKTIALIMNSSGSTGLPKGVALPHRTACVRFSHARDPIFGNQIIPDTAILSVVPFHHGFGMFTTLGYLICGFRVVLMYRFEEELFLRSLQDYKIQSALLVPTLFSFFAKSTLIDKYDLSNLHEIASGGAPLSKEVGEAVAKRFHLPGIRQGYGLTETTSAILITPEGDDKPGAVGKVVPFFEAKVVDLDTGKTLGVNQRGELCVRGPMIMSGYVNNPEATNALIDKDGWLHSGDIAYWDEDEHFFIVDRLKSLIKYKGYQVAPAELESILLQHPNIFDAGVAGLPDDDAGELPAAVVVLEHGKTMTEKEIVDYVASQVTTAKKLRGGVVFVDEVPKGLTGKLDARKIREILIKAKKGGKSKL
Source text: MLPCN Grant: 1 R21 NS059478-01 (miR-21 grant) Assay Provider: NCGC NCGC Assay Overview: Firefly (Photinus pyralis) luciferase is one of the most commonly used transcriptional reporters for a number of reasons. It is considered one of the more dynamically responsive reporters -that is, responsive to changes in reporter transcription - as it requires no post-translational modifications and is enzymatically active directly after protein synthesis (Wood, 1998). Additionally, the half-life of the luciferase protein is short relative to other reporter-gene products (Wood, 1995). Whereas reporters with long half-lives potentially allow for increased signal due to accumulation of reporter-gene product, once accumulated in the cell, dynamic changes in reporter-gene expression may be difficult to detect(Fan and Wood, 2007; Almond et al., 2004). It has been shown that wild-type P. pyralis luciferase has a half-life of approximately […] hours in mammalian cells (Thompson et al., 1991). Firefly luciferase reporter-gene assays are also generally considered one of the most sensitive assay types (Wood, 1995; Wood, 1998). Although light produced in a bioluminescence reaction is of lower intensity than that produced during fluorescence emission, this is offset by little to no background light inherent to luminescent assays. Thus the luciferase reporter can be expressed at much lower levels than fluorescent proteins while still providing robust signal. # However, it was initially observed, in 1991, by Thompson et al., that compounds that resemble the substrates of firefly luciferase (FLuc) can act as competitive inhibitors of the enzyme, and that these compounds, upon interaction with luciferase in the cell, can actually stabilize the protein and increase its half-life. Accumulated intracellular FLuc protein can be measured as an increase in luminescence signal, upon addition of detection reagents (which contain high concentrations of FLuc substrates) commonly used in high-throughput screening. In cell-based reporter gene assays that use FLuc as the reporter gene to quantitate the potential influence of a given compound against the target biology, this apparent increase in luminescence can mistakenly be interpreted as identification of a compound that is active against the target of interest. This is the case for the miR-21 FLuc reporter gene assay used to identify inhibitors of the miR-21 pathway (PubChem AID 2289) - compounds of interest will inhibit miR-21 biogenesis/expression or activity, and are identified by causing an increase in luminescence, due to increased FLuc translation. However, FLuc inhibitory compounds that stabilize the FLuc protein will give an identical read-out, making it difficult to distinguish compounds that are active against the target from those active against FLuc. Previous profiling work to determine the prevalence of compounds that affect FLuc enzymatic activity (PubChem AID 411) identified that ~3% of the MLSMR library (then at ~72K) inhibited FLuc. […] Since the MLSMR had grown to ~350K compounds, and since it was expected that a significant percentage of compounds found active in the miR-21 FLuc assay would be FLuc inhibitors, the library was screened for activity against FLuc using a biochemical assay of purified FLuc and KM concentrations of FLuc substrates (D-luciferin and ATP).
NCGC Assay Protocol Summary: Reagents: 50mM Tris acetate, pH 7.5; 10mM Mg acetate; 10uM D-luciferin (Sigma #L9504); 10uM ATP; 0.01% Tween-20; 0.05% BSA; 10nM P. pyralis luciferase (Sigma #L9506) Control compounds used were two known firefly luciferase inhibitors (compounds (2) and (5) in Auld et al., 2010), and DMSO. […]
`O=C(Cc1ccccc1)Nc1ccc(C(=O)Nc2ccccc2C(=O)O)cc1` was tested, and the “activity change, negative = inhibition” value was -0.802%. For `COc1ccc(N2CCN(Cc3nc4c(c(=O)[nH]c(=O)n4C)n3Cc3ccc(Cl)cc3)CC2)cc1`, the “activity change, negative = inhibition” value was -1.19%. For `C/C(N)=C(/C#N)C(=O)COC(=O)C1CCN(C(=O)c2ccc(Cl)cc2)CC1`, the “activity change, negative = inhibition” value was -1.2%. In the case of `c1cc(-c2nn[nH]n2)ccc1CN1CCCCC1`, the “activity change, negative = inhibition” value is reported as -13.7%. In the case of `CN(C(=O)CCN1C(=O)/C(=C/c2ccccc2F)SC1=S)C1CCS(=O)(=O)C1` (stereo unspecified), the Potency is reported as 26.9 µM (active). `O=c1oc2ccccc2cc1-c1cn(-c2ccccc2)c(=S)[nH]1` was tested, and the Potency was 0.849 µM (active). With `COCCNC(=O)c1ccc2c(c1)N=C(C)c1cc(C)ccc1S2` the “activity change, negative = inhibition” value was -5.31%. With `Cc1ccc2occ(/C=N/NC(=O)c3ccccc3C)c(=O)c2c1` the “activity change, negative = inhibition” value was -16.4%. For `CCCCOc1ccc(-c2ncc(C(=O)OCC)c(N)n2)cc1`, the Potency was 2.69 µM (active). In the case of `CC(C)Oc1ccc(CNC(=O)C2CCN(c3nc4ccccc4n(C)c3=O)CC2)cc1`, the “activity change, negative = inhibition” value is reported as 1.52%. In the case of `Cc1cc(C)c(OCC(=O)N/N=C/c2ccco2)c(C)c1`, the “activity change, negative = inhibition” value is reported as 4.89%. In the case of `O=C(CCc1ccccc1)Nc1ncc([N+](=O)[O-])s1`, the Potency is reported as 15.1 µM (active). In the case of `O=C(CC(=O)N/N=C\c1ccc(F)cc1)NCCc1ccccc1`, the “activity change, negative = inhibition” value is reported as -1.3%. For `CCC(=O)N1c2ccccc2CC1C(=O)N1CCN(c2ccccc2F)CC1` (stereo unspecified), the “activity change, negative = inhibition” value was -2.51%. For `CN(Cc1cccnc1)C(=O)c1cc(COc2ccc3ncccc3c2)on1`, the “activity change, negative = inhibition” value was -5.81%. `Cc1ccc(C)c(CNC(=O)c2cc3ccccn3n2)c1` was tested, and the “activity change, negative = inhibition” value was -5.12%. For `O=C(Nc1cc(C(F)(F)F)ccc1Cl)c1cc2nc(-c3ccc4c(c3)OCO4)cc(C(F)(F)F)n2n1`, the “activity change, negative = inhibition” value was 4.73%. With `Cc1ccc(-n2ncc3c(=O)n(Cc4cccc(C(F)(F)F)c4)cnc32)cc1C` the “activity change, negative = inhibition” value was -6.53%. With `COc1cc(C(=O)NNC(=O)CN2C(=O)NC3(CCCC3)C2=O)cc(OC)c1OC` the “activity change, negative = inhibition” value was 4.08%. In the case of `Cn1c(SCC(=O)Nc2nccs2)nnc1-c1cccnc1`, the “activity change, negative = inhibition” value is reported as 2.95%. `COc1cc(OC)c(C(=O)OCC(=O)N2CC(=O)Nc3ccccc32)cc1OC` was tested, and the “activity change, negative = inhibition” value was 0.484%. With `Cc1ccc(/C=N/NC(=O)C(NC(=O)c2ccccc2)c2n[nH]c(=O)c3ccccc23)cc1` (stereo unspecified) the Potency was 19 µM (active). With `Cc1cc(=O)oc2cc(OCC(=O)Nc3nnc(C4CC4)s3)ccc12` the “activity change, negative = inhibition” value was 1.19%. In the case of `Cc1cc(C)nc(Nc2ncn[nH]2)n1`, the “activity change, negative = inhibition” value is reported as -1.97%. In the case of `CCOC(=O)CSc1nnc(NC(=O)c2cccc(S(=O)(=O)N3CCCC3)c2)s1`, the Potency is reported as 23.9 µM (active). In the case of `CC(C)C(=O)NCc1cc(-c2ccc(Cl)cc2)no1`, the “activity change, negative = inhibition” value is reported as 3.81%. For `Cc1cccc(N2CCN(C3=C(c4ccccc4)C(=O)c4ccccc43)CC2)c1C`, the “activity change, negative = inhibition” value was -7.51%. With `COc1ccc(-c2cc(NCc3ccc(F)cc3)n3cnnc3n2)cc1` the “activity change, negative = inhibition” value was -7.12%. For `COc1ccc(-c2cn3ccsc3n2)cc1`, the Potency was 2.39 µM (active). `COc1cc(NC(=O)c2nc3ccccc3nc2C)cc(OC)c1OC` was tested, and the “activity change, negative = inhibition” value was -14%. `O=C(N/N=C/C=C/c1ccco1)c1cccs1` was tested, and the Potency was 26.9 µM (active). `O=C(Nc1ccon1)c1nc[nH]c1C(=O)NCc1ccccc1` was tested, and the “activity change, negative = inhibition” value was 3.38%. For `Nc1c(N(CCCO)C(=O)C2CCCC2)c(=O)[nH]c(=O)n1Cc1ccccc1`, the “activity change, negative = inhibition” value was 0.813%. `O=C(Nc1ccc(Oc2ccccc2)cc1)c1ccco1` was tested, and the Potency was 5.36 µM (active). In the case of `COc1ccc(CNC(=O)CSc2nc3ccccc3nc2Cc2ccccc2)cc1`, the “activity change, negative = inhibition” value is reported as -6.86%. In the case of `Cc1ccc(C(=O)CNc2ccc(F)cc2)cc1`, the Potency is reported as 4.78 µM (active). For `Cc1ccc(Cl)cc1N(C)C(=O)Cn1nc(Cc2cccnc2)c2ccccc2c1=O`, the “activity change, negative = inhibition” value was -1.43%. For `COc1ccc(-c2nnc(SC(C)C(=O)NC3CC3)o2)cc1` (stereo unspecified), the “activity change, negative = inhibition” value was -9.71%. In the case of `O=C(NCc1ccccc1Cl)c1csc2c1CCCCC2`, the “activity change, negative = inhibition” value is reported as -13.1%. For `COc1cccc(C(=O)N2CCC(n3nccc3NC(=O)C3CCOC3)CC2)c1` (stereo unspecified), the “activity change, negative = inhibition” value was 1.7%. `CCCCN(CC)CCCNC(=O)Cn1ncc2c([nH]c3ccc(C)cc32)c1=O` was tested, and the “activity change, negative = inhibition” value was -6.5%. With `CCOc1ccc2nc(C(=O)N3CCCC(C)C3)sc2c1` (stereo unspecified) the Potency was 1.69 µM (active). For `COc1cccc(CNC(=O)C(=O)NCC(c2cccs2)S(=O)(=O)c2ccccc2)c1` (stereo unspecified), the “activity change, negative = inhibition” value was -0.915%. For `Cc1nn(Cc2ccccc2)c(C)c1CNC(=O)c1ccc(F)c(S(=O)(=O)N2CCOCC2)c1`, the “activity change, negative = inhibition” value was 5.42%. For `CCOC(=O)c1c(C)[nH]c(CCC(=O)NCCCN2CCN(c3cc(C)ccc3C)CC2)c1C`, the “activity change, negative = inhibition” value was 1.17%. In the case of `CCOC(=O)c1ccc(NC(=O)c2nc[nH]c2C(=O)N[C@@H](CCCCNC(=O)OC(C)(C)C)C(=O)OC(C)(C)C)cc1`, the “activity change, negative = inhibition” value is reported as 0.515%. For `COc1ccc(-n2c(-c3ccc(OC)c(OC)c3)n[nH]c2=S)cc1`, the “activity change, negative = inhibition” value was 0.218%. In the case of `COc1ccc(S(=O)(=O)N2CCN(c3ccc(F)cc3)CC2)cc1-c1noc(C)n1`, the “activity change, negative = inhibition” value is reported as -4.3%. With `CN1c2ccc(Cl)cc2-c2nc(SCC(=O)Nc3cc(F)ccc3F)ncc2S1(=O)=O` the “activity change, negative = inhibition” value was -11.9%. For `O=C(Nc1cccc([N+](=O)[O-])c1)N1CCc2ccccc2C1`, the Potency was 21.3 µM (active). For `CCc1ccc(CNC(=O)C2CCN(c3nn4cc(-c5ccc(F)cc5)nc4s3)CC2)cc1`, the “activity change, negative = inhibition” value was 1.26%. With `COc1cccc(N2CCN(S(=O)(=O)c3ccc4c(c3)CCCN4C(C)=O)CC2)c1` the “activity change, negative = inhibition” value was -5.49%. For `COc1ccc(Cn2ccn(Cc3cccc(OC)c3)c(=O)c2=O)cc1`, the “activity change, negative = inhibition” value was 1.98%. For `COc1c(C=O)c(CCN(C)C(=O)c2ccc(F)cc2)cc2c1OCO2`, the “activity change, negative = inhibition” value was 1.83%. For `COc1ccccc1N(CC(=O)N/N=C(\C)c1ccccc1O)S(=O)(=O)c1ccc(C)cc1`, the “activity change, negative = inhibition” value was 3.81%. `CCOC(=O)C1CCN(C(c2ccc(F)cc2)c2sc3nc(-c4ccco4)nn3c2O)CC1` (stereo unspecified) was tested, and the “activity change, negative = inhibition” value was -17.7%. `CCOc1ccc2nc(N3CCC(C(=O)Nc4cc(C)ccc4C)CC3)sc2c1` was tested, and the “activity change, negative = inhibition” value was -11.9%. `CC(=O)CSc1nnc(CSc2ncccn2)n1C1CCCCC1` was tested, and the “activity change, negative = inhibition” value was -0.437%. With `CCOC(=O)c1c(NC(C)=O)c2c3c(sc2n1Cc1c(C)cc(C)cc1C)CCCC3` the “activity change, negative = inhibition” value was 3.94%. `CC(=O)N1CCN(C(=O)Nc2cccc(C(F)(F)F)c2)CC1` was tested, and the “activity change, negative = inhibition” value was -0.34%. In the case of `O=C(Nc1ccon1)c1cccc(Cl)c1`, the “activity change, negative = inhibition” value is reported as 3.05%. For `CC(C)(C)c1ccc(C(=O)N2CCC(C(=O)N3CCCCC3)CC2)cc1`, the “activity change, negative = inhibition” value was 1.12%. For `CCc1ccc(NC(=O)CCCc2nnc3n(CCCOC)c(=O)c4sccc4n23)cc1`, the “activity change, negative = inhibition” value was -0.673%. With `CCOc1ccc(NC(=O)COC(=O)C2CCC(=O)N2)c([N+](=O)[O-])c1` (stereo unspecified) the “activity change, negative = inhibition” value was -10.7%. For `CCN(CC)CCNC(=O)c1ccc(NC(=O)c2cc(-c3ccncc3)nc3ccccc23)cc1`, the “activity change, negative = inhibition” value was -1.21%. With `CC(C)Cn1c(N)c(C(=O)COC(=O)C2CCCN2C(=O)c2cccs2)c(=O)n(C)c1=O` (stereo unspecified) the “activity change, negative = inhibition” value was 2.54%.
